Only some compounds are listed: those with a hit (about 19% of all), similar ones and a draw of the others.
HepG2 viability: kills HepG2 cells in TGF-b inhibitor counter-screen | Potency, µM (titrated, usually from 46.1 µM), without a hit: at the top dose activity change, negative = cytotoxicity, most hits filed as cytotoxic | HepG2 CAGA-GFP viability, ATP luminescence, 18 h | 410,000 compounds, 0.76% hits; also: potency is read from the fitted curve at half-maximal effect
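CellTiter-Glo luminescence gave cytotoxicity after 18 hours at 37 degrees C. The cells were HepG2 CAGA-GFP in 1% FBS DMEM, stimulated with 500 pg/mL TGF-beta after compound addition. %Activity was normalised to no-cell wells (complete cell-killing) and DMSO (no toxicity), and curves were fitted and classified.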
DT40 TDP1 no CPT: qHTS for Inhibitors of human tyrosyl-DNA phosphodiesterase 1 (TDP1): qHTS in cells in absence of CPT. DT40 Tdp1-/- hTDP1 cells, no CPT, ATP luminescence, 48 h. 420,000 compounds, 15% hits. Potency, µM (top dose mostly 46.2 µM), for inactives: at the top dose activity change, negative = growth inhibition, usual class: inhibitors; also: potency is read from the fitted curve at half-maximal effect; % is scaled to controls: 0 for no effect and ±100 for the full control effect; nearly all actives have a fitted effect of over 55% in size
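DT40 Tdp1-/-;hTDP1 cells, no CPT (DMSO vehicle only), 400 cells/well; compounds pin-transferred; ≥48 hr, 37 °C; CellTiter-Glo 30 min RT dark, luminescence read.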
IL-1B inflam inh: inflammasome signaling inhibition, IL-1 beta readout; THP-1 LPS/ATP IL-1B secretion, AlphaLISA, 16 h; hits give low values; activity change, % at 57.5 µM; 360,000 compounds, 4.7% hits; AID 743279; in the data active = activity change below about -50%; inconclusive = mostly about -30% to -49%; also: % is scaled to controls: 0 for no effect and ±100 for the full control effect
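Secreted IL-1B measured by AlphaLISA bead assay after 16 h compound exposure of THP-1 cells; compounds (final up to 57.5 uM) added 1 h before LPS (250 ng/mL) and ATP (1.25 mM) stimulation; lower signal means less secretion.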
TGFb inhibitor: inhibitors of TGF-b signaling | 410,000 compounds, 1.2% hits | HepG2 CAGA-GFP TGF-b/SMAD3 reporter, GFP fluorescence, 18 h; TGF-beta stimulated, 500 pg/mL final | Potency, µM (top dose mostly 46.1 µM), for inactives: at the highest dose activity, negative = inhibition, most hits filed as inhibitors; also: potency is read from the fitted curve at half-maximal effect; % is scaled to controls: 0 for no effect and ±100 for the full control effect; nearly all actives have a fitted effect of over 65% in size
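GFP signal (ex488/em500-530) from TGF-beta-stimulated HEPG2 CAGA-GFP cells, 500 pg/mL final, 18 h at 37 degrees C in DMEM plus 1% FBS, normalized to unstimulated and DMSO-stimulated controls.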
TDP1 cell CPT: DT40-hTDP1 cell growth loss with CPT; chicken DT40 Tdp1-/-;hTDP1 cells + 20 nM CPT, ATP luminescence, 48 h; Potency, µM (doses to about 46.2 µM), for the others: at the highest dose activity change, negative = growth inhibition, actives largely listed as inhibitors; 420,000 compounds, 12% hits; also: potency is read from the fitted curve at half-maximal effect; % is scaled to controls: 0 for no effect and ±100 for the full control effect; nearly all actives have a fitted effect of over 55% in size
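Chicken DT40 Tdp1-/- cells stably complemented with human TDP1 were seeded at 400 cells/well in medium containing 20 nM camptothecin, exposed to pin-transferred compounds, and grown at 37 °C for at least 48 hr. Viability was read as ATP luminescence.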
TDP1 block: inhibitors of human tyrosyl-DNA phosphodiesterase TDP1. 350,000 compounds, 0.28% hits. recombinant TDP1, AlphaScreen DNA substrate cleavage. Potency, µM (highest dose often 130 µM), for inactives: at the highest dose activity change, negative = inhibition, most hits filed as inhibitors; also: potency is read from the fitted curve at half-maximal effect; % is scaled to controls: 0 for no effect and ±100 for the full control effect; nearly all actives have a fitted effect of over 40% in size
Target sequence (Q9NUW8 whole entry, looked up): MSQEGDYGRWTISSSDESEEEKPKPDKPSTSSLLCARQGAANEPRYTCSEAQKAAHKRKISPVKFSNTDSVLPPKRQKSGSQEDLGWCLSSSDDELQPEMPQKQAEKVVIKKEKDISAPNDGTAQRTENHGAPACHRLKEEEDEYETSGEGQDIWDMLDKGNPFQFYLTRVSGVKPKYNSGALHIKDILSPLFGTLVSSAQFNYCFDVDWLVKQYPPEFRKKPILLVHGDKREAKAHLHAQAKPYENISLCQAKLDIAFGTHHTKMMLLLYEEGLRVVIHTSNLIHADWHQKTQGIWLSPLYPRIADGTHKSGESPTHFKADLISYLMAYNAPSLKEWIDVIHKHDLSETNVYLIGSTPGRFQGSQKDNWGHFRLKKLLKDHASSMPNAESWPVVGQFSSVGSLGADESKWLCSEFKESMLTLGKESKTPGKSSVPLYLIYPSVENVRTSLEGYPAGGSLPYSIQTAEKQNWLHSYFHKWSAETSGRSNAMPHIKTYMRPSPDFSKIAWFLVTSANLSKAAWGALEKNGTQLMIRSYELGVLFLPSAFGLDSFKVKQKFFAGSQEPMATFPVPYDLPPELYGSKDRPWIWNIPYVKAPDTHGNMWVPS
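AlphaScreen read-out: signal falls as enzyme removes the 3' tyrosine-FITC from a 5'-biotinylated DNA oligo (15 nM, 5 min, RT). Enzyme was E. coli-made recombinant Tdp1 at 1 nM, exposed to compound for 15 min beforehand; beads 10 ug/ml, 10 min.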
Active calls of the source: *; i = inactive; u = inconclusive; x = no result shown; [ ] = dose if it differs, or a comment. Unless noted, calls follow the shape of the dose curve; as a rule, active = well fitted curve in the direction sought with a large enough effect; inconclusive = small, poorly fitted or top-dose-only effect, or another doubt; inactive = no such curve, though single readings can be large; an effect the other way counts as inactive or inconclusive.

SMILES | HepG2 viability | DT40 TDP1 no CPT | IL-1B inflam inh | TGFb inhibitor | TDP1 cell CPT | TDP1 block
CCc1ccccc1NC(=O)c1oc(=O)c2ccccc2c1-c1ccccc1 | -26% | u | x | -20% | u | 9%
COP(=O)(OC)c1nc(-c2cccc3ccccc23)oc1NCc1ccccc1 | -8% | 18µM* | -23 | -26% | 16µM* | -1%
CC1CCC(NC(=O)c2ccc(NC(=O)c3ccc(=O)[nH]c3)cc2)CC1 (configuration not stated) | x | x | x | x | x | 1%
Cc1cccc(NC(=O)CCN2C(=O)c3cccc([N+](=O)[O-])c3C2=O)c1 | -2% | 18% | 16 | -12% | 1% | 0%
COc1ccc(CNc2ccc(Cl)cc2)cc1Cn1ccnc1 | -17% | 16µM* | -71* | -1% | u | x
CCOC(=O)N1CCN(c2c(N3CC=C(c4ccccc4)CC3)c(=O)c2=O)CC1 | -15% | 16µM* | -4 | 0% | 21µM* | x
CCn1nc(C)c(NC(=O)CC23CC4CC(CC(C4)C2)C3)c1C | 1% | 21µM* | 47 | -13% | u | -3%
COc1ccc(-c2cc(=O)oc3cc(OC(=O)C4CCCCC4)ccc23)cc1 | -21% | 18µM* | -25 | 7% | u | -3%
COc1ccc(C(=O)C2CCCN(Cc3ccc4c(c3)OCCO4)C2)cc1F (configuration not stated) | -14% | -21% | -5 | -28% | u | x
Cc1ccc(S(=O)(=O)N2CCCc3cc(NS(=O)(=O)c4cc(F)ccc4F)ccc32)cc1 | -3% | 18µM* | x | u | 23µM* | 1%
O=C(NCc1ccccc1)C(c1ccc(C(F)(F)F)cc1)n1c(=O)c(-c2ccccc2)nc2ccccc21 (configuration not stated) | x | -80% | 37 | x | -71% | x
CC(C)N1C(=O)S/C(=C\c2ccc(-c3ccc(Cl)c(C(=O)O)c3)o2)C1=O | 13µM* | u | -3 | 2% | u | 25µM*
COc1ccc(C)cc1NC(=O)CN1CCN(c2ccccn2)CC1 | -15% | u | 13 | -17% | -17% | x
CCCN(CCC)CCCNc1ccc(C(=O)Nc2cccc(OC)c2)cc1[N+](=O)[O-] | -6% | u | -81* | 5% | u | 4%
O=C(CSc1nnc(-c2ccc3c(c2)OCO3)o1)Oc1ccccc1 | 1% | 1% | x | u | 0% | 0%
CC(=O)c1ccc(NC(=O)CC2Nc3cccc4cccc(c34)NC2=O)cc1 (configuration not stated) | -1% | 16µM* | -13 | -11% | 18µM* | 5%
COc1ccc(C2=Nc3ccccc3N(C(=O)c3ccc4c(c3)OCO4)C2C(=O)NCc2ccccc2)cc1 (configuration not stated) | x | u | -7 | x | u | x
O=C(COc1ccccc1Cl)Nc1nc2c(s1)CCCC2 | -28% | 10µM* | x | 0% | 8.2µM* | 3%
O=S(=O)(c1ccc2c(c1)OCCO2)N1CCN(S(=O)(=O)c2cc(F)c(Br)cc2F)CC1 | x | x | x | x | x | 0%
Fc1cccc(CCN2CCNC[C@H]2Cc2cccc3ccccc23)c1 | 16µM* | u | -60* | 16µM* | u | 0%
N#C/C(=C\c1ccc(-c2nc3ccccc3s2)o1)C(N)=O | 0% | 18µM* | 23 | -4% | u | 0%
O=C(NCCCCc1ccccc1)c1nn(-c2ccccc2)nc1CO | -27% | -16% | x | 0% | -16% | -7%
Cc1ccc(Cl)cc1NS(=O)(=O)c1cc2c(cc1Cl)CCC(=O)N2 | x | x | x | x | x | 2%
CC1CCc2nn(CC(=O)NCCCN3CCCC3=O)cc2C1 (configuration not stated) | -9% | -2% | 9 | -9% | 10% | 0%
CCOC(=O)[C@]12CCCC=C1N(Cc1ccc3c(c1)OCO3)C(=O)[C@H](CC(=O)NCC1CCCCC1)C2 | x | u | 22 | x | u | x
SMILES | HepG2 viability | DT40 TDP1 no CPT | IL-1B inflam inh | TGFb inhibitor | TDP1 cell CPT | TDP1 block
Cc1ccc(S(=O)(=O)N2CCc3cc(C(=O)NCCc4ccccc4)ccc32)cc1 | -8% | -28% | x | u | u | 0%
O=C(COc1ccc(F)cc1)Nc1ccc2nc(SCC(=O)N3CCc4ccccc43)sc2c1 | -21% | 2.6µM* | x | -15% | 2.6µM* | -5%
COc1ccc(-c2csc(Nc3ccc(C)cn3)n2)cc1 | 13% | -27% | -67* | 3% | -1% | x
CCCCOc1ccc(Cc2cnc(N)nc2N)cc1 | -32% | u | -55* | -1% | -24% | 3%
O=C(Cc1ccc(Br)cc1)NC1CCCc2ccccc21 (configuration not stated) | -13% | u | 8 | 5% | u | 2%
CC(C)(C)OC(=O)CC[C@@H](C(=O)N1CCN(C(=O)OC(C)(C)C)CC1)n1cc(C(Cc2ccc(O)cc2)NC(=O)OC(C)(C)C)nn1 (some centres not stated) | -20% | 16µM* | -27 | u | 18µM* | 3%
O=[N+]([O-])c1nn(-c2ccc3c(c2)OCCO3)n(O)c1=NCCC1=CCCCC1 | 3% | -27% | -3 | -16% | -26% | 10%
COc1ccc(-c2cn3nc(N4CCCC(C(=O)NCc5ccccc5C)C4)sc3n2)cc1 (configuration not stated) | -20% | 10µM* | x | 0% | 13µM* | 10%
CC(C)(C)NCC(O)COc1ccccc1C(=O)CCc1ccccc1 (configuration not stated) | -44% | 15µM* | -77* | u | 16µM* | 4%
CC(=O)c1ccc(NC(=S)N2CCC(Cc3ccccc3)CC2)cc1 | -3% | u | -79* | -21% | -21% | 4%
COc1cc(NC(=O)c2sc3ncn(CC(=O)N4CCCCC4C)c(=O)c3c2C)cc(OC)c1OC (configuration not stated) | -2% | 12µM* | -11 | 4% | u | x
COC(=O)c1ccc(NC(=O)c2cc3sccc3n2C)cc1 | -31% | u | 6 | -14% | 29µM* | 4%
C#CCNC(=O)C1=C[C@H](c2ccc(C(F)(F)F)cc2)[C@@H](CCCO)[C@H](OCC)O1 | -22% | u | -6 | -8% | -7% | 4%
N#Cc1ccccc1OCC(=O)Nc1cccc(S(=O)(=O)N2CCCC2)c1 | 3% | u | -3 | -6% | 16µM* | 0%[56.1 µM]
